# According to PubChem BioAssay (NCATS):
# Results filed as inconclusive are left out. A call without a number means that no potency is given here. The source made the active and inactive calls. Calls come from the whole dose curve; as a rule, active = well fitted curve in the direction sought with a large enough effect; inconclusive = small, poorly fitted or top-dose-only effect, or another doubt; inactive = no such curve, though single readings can be large; an effect the other way counts as inactive or inconclusive.
# What was measured:
# [1] = NS1 protein of Zika virus - qHTS assay to identify small molecule inhibitors in human HEK 293 cells (AID 1347053); note: series mostly up to about 46 µM; nearly all actives have a fitted effect of over 55% in size
# Outline: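 HEK 293; 20 h pre-culture, 37 C/5% CO2; cpd 1 h pre-infection; ZIKV MR766, MOI = 0.5, 24 h, 37 C; TR-FRET NS1 readout (two anti-NS1 Abs); norm. to no-virus vs infected.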
# [2] = qHTS of pediatric cancer cell lines to identify multiple opportunities for drug repurposing: Primary screen for DAOY cells (AID 1347090); note: nearly all actives have a fitted effect of over 55% in size; note: potency is the fitted concentration of half-maximal effect
# Outline: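 Eight- or eleven-point concentration series, 48 h treatment at 37 degrees C in growth media; readout CellTiter-Glo luminescence. Potency and efficacy were taken from the concentration-response curves.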
# [3] = qHTS of pediatric cancer cell lines to identify multiple opportunities for drug repurposing: Primary screen for TC32 cells (AID 1347089); note: nearly all actives have a fitted effect of over 60% in size
# Outline: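 Luminescent CellTiter-Glo read-out of metabolically active TC32 cells after 48 h compound exposure. Primary: MIPE 11-point, 0.78 nM–46 µM; NPC 8-point, 0.59 nM–46 µM. Confirmatory: 11-point dilutions.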
SMILES,Potency [1],Potency [2],Potency [3]
O=c1c(-c2ccc(O)cc2)coc2cc(OC3O[C@H](CO)[C@H](O)[C@H](O)[C@H]3O)cc(O)c12 (stereo partly specified),inactive,3.72 µM (active),
CC(C)C[C@H](CC(=O)O)C(=O)N[C@@H](Cc1c[nH]c2ccccc12)C(=O)N[C@@H](C)c1ccccc1,inactive,inactive,
CC[C@H]1OC(=O)[C@H](C)[C@@H](O[C@H]2C[C@@](C)(OC)[C@@H](O)[C@H](C)O2)[C@H](C)[C@@H](O[C@@H]2O[C@H](C)C[C@H](N(C)C)[C@@H]2O)[C@](C)(O)C[C@@H](C)CN(C)[C@H](C)[C@@H](O)[C@]1(C)O,inactive,inactive,
C[N+]1(C)[C@@H]2CC(OC(=O)[C@H](CO)c3ccccc3)C[C@H]1[C@H]1O[C@@H]12 (stereo partly specified),inactive,inactive,
O=c1cc(-c2ccccc2)oc2cc(O)c(O)c(O)c12,inactive,inactive,
CCOC(CN1C(=O)[C@](CC(=O)Nc2ccc(C)cc2)(NC(=O)Nc2ccc(C)cc2)c2ccccc21)OCC,,,inactive
CO[C@H]1C[C@@H]2CC[C@@H](C)[C@@](O)(O2)C(=O)C(=O)N2CCCC[C@@H]2C(=O)O[C@H]([C@H](C)C[C@@H]2CC[C@H](OP(C)(C)=O)[C@H](OC)C2)CC(=O)[C@H](C)C=C(C)[C@@H](O)[C@@H](OC)C(=O)[C@H](C)C[C@H](C)C=CC=CC=C1C,inactive,inactive,
O=C(Nc1cccc(Br)c1)c1cccc(S(=O)(=O)N2CCCCCC2)c1,,,inactive
CN(C)CCC=C1c2ccccc2COc2ccc(CC(=O)O)cc21,inactive,inactive,
